Among all 1,000 compounds or so, about 200 (20%) were called active. These entries were drawn from the full list. Entries with a potency or affinity are not part of this list. Unmarked numbers belong to inactive results. Cut-off read from the data, not from the text of the source: active = inhibition above about 55%; inactive = the rest.

For the test, the target named is Dual specificity protein phosphatase 3 (Homo sapiens) (UniProt P51452). Description: VHR1 phosphatase inhibitors, biochemical (AID 1878). Particulars: recombinant VHR phosphatase, fluorogenic substrate; at 13.3 µM; hits give high values.
Dual specificity protein phosphatase 3 (Homo sapiens), sequence (P51452 whole entry, looked up): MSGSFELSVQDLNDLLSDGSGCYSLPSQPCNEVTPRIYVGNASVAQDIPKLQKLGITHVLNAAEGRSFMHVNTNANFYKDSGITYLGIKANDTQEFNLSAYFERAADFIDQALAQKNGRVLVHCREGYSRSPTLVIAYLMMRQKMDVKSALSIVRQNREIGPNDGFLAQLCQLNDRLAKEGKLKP
Broadly, the inhibition is the drop in the measured response relative to a control, in per cent. Take `Cc1cc(Cl)c2oc(C(=O)NC(C)c3ccncn3)c(C)c2c1` (stereo not given): the inhibition is -5.8%.
With `CC(=O)c1cccc(CN2CCC(CO)(CCOc3ccccc3)CC2)c1` the figure was -26.7%.
With `O=C(CN1CCN(c2ccc(O)cc2)CC1)N1CCc2ccccc21` the figure was -16.5%.
With `COc1cc(NC(=O)CN2C(=O)COc3ccc(S(=O)(=O)N4CCCCC4)cc32)cc(OC)c1` the figure was -1.8%.
Turning to `COc1cccc(-c2cc(C(=O)N3CCc4ccccc4C3)[nH]n2)c1`, the inhibition is 6.6%.
For `Cc1cc(NC(=O)CCCN2C(=O)/C(=C\c3cccs3)SC2=S)no1`, the inhibition was -12%.
With `COc1ccccc1-c1cc(C(=O)Nc2cccnc2Cl)no1` the figure was 12.2%; with `CC(C)NC(=O)CN1C(=O)CSc2ccc(S(=O)(=O)N3CCCC3)cc21`, 15.9%.
With `N#C/C(=C\c1ccc(OCc2ccc(Cl)cc2)cc1)C(=O)Nc1cccc(C(=O)O)c1` the figure was 84.9% (active); with `Cc1ccc(S(=O)(=O)NCC(=O)N2CCc3ccccc3C2)cc1`, 7.4%.
With `CC1CCCCN1CCCNC(=O)CCCN1C(=O)c2cccnc2Sc2ccccc21` (stereo not given) the figure was -12.7%; with `CC1CCCCN1CCCNC(=O)Cn1c(=O)c2cccn2c2ccccc21` (stereo not given), -1.3%.
For `CC(=O)/C=C\c1cn(-c2ncc(C(F)(F)F)cc2Cl)c2ccccc12`, the inhibition was -0.4%.
For the compound `Oc1cccc2ccc(/C=C/c3ccccc3Cl)nc12`, the inhibition is -3.4%.
With `Cc1ccc(N2CCN(c3ncccc3[N+](=O)[O-])CC2)c(C)c1`, the inhibition is 8.1%.
For the compound `O=C1Nc2ccccc2C1=Nc1ccc(F)cc1`, the inhibition was -4.5%.
With `O=C(CCc1nnc2ccc(NCc3ccccc3)nn12)NC1CCCCC1` the figure was 4.6%.
With `CCN1CCN(CC(=O)Nc2nc3ccc(C)cc3s2)CC1` the figure was -5.5%; with `COc1ccc(/C=N/NC(=O)c2[nH]c3ccc(C)cc3c2-c2ccccc2)c(C(=O)O)c1OC`, 6.7%; with `Cc1cc(C)cc(NS(=O)(=O)c2ccc(-c3cnc(C4CC4)o3)cc2)c1`, 13%.
For `CCC1CCCCN1CCCNC(=O)Cn1ncn2nc(-c3ccc(OC)cc3)cc2c1=O` (stereo not given), the inhibition is -4%.
With `CC(=O)NC(Cc1ccc(F)cc1)C(=O)NC1CCN(S(=O)(=O)c2ccccc2)CC1` (stereo not given) the figure was 41%.
Turning to `Cc1ccc(NC(=O)CNC(=O)N2CC(=O)Nc3ccccc32)cc1F`, the inhibition is 15.4%.
Consider `CC(C)OCCCNC(=S)Nc1ccc(S(N)(=O)=O)cc1`, for which the inhibition was 54.9% (active).
Take `CCOC(=O)C1(CCOc2ccccc2)CCN(CC(O)CO)CC1` (stereo not given): the inhibition is -7.8%.
With `COCCNC(=O)Cn1nc(-c2ccc(C)cc2)c2ccccc2c1=O` the figure was 2.6%.
With `O=C(Nc1ccc(N2CCCCC2)cc1)c1ccc([N+](=O)[O-])o1` the figure was 14.3%; with `COc1cc(Cl)ccc1OCc1cc(C(=O)NCC(C)c2ccccc2)no1` (stereo not given), 11.7%; with `O=C(O)CCCCC1CCSS1` (stereo not given), 97.7% (active).
For the compound `COc1cccc(-c2nc(CS(=O)(=O)CC(=O)N3CCCCC3)c(C)o2)c1`, the inhibition was -1%.
With `O=c1[nH]c(NCCO)nnc1Cc1ccccc1` the figure was -18.8%.
In the case of `COc1ccc(Nc2nccc(-c3ccc(C#N)cc3)n2)cc1`, the inhibition was -0.6%.
On to `O=C(Nc1cccc2ncccc12)c1ccccc1F`, for which the inhibition is -0.8%.
With `COc1ccc(/C=C2\N=C(C)OC2=O)cc1OC` the figure was -5.7%; with `CCC1CCCCN1CCCNC(=O)c1cn(C)c2ccc(S(=O)(=O)N3CCOCC3)cc2c1=O` (stereo not given), -9.8%.
With `O=C(Nc1cc([N+](=O)[O-])ccc1O)c1cccc(C(=O)Nc2cc([N+](=O)[O-])ccc2O)c1` the figure was 98.4% (active).
Regarding `COc1ccccc1N(CC(O)CN1CCC(C)CC1)S(=O)(=O)c1ccccc1` (stereo not given), the inhibition is -7.2%.
Take `CC(Oc1ccc2ccc(=O)oc2c1)C(=O)NC1CC(C)(C)NC(C)(C)C1` (stereo not given): the inhibition was -2.5%.
With `Cc1ccccc1OCCCN1CCOCC1` the figure was 2%.
On to `Cc1ccc(NC(=O)COc2cccc(-n3cnnn3)c2)cc1[N+](=O)[O-]`, for which the inhibition was -11.9%.
With `COc1ccc(NC2CCCN(C(=O)c3oc(C)cc3C)C2)cc1OC` (stereo not given) the figure was 1.1%; with `CCOc1ccc(C(=O)NC2CCN(CC(=O)NCc3ccccc3)CC2)cc1`, -7.3%.
With `Oc1ccc(N2CCN(Cc3nc4ccccc4[nH]3)CC2)cc1` the figure was -15.2%; with `Cc1ccc2[nH]c(CN3CCN(C)C(CCO)C3)c(C)c2c1` (stereo not given), -2.5%; with `Cc1ccc(N=C2C(=O)Nc3c(C)cccc32)cc1`, -18.2%.
With `O=C(Cn1cncn1)N/N=C/c1ccccc1Cl` the figure was -4.5%.
As for `CCCCN(CCCC)CCNC(=O)CN1C(=O)COc2ccc(S(=O)(=O)N3CCOCC3)cc21`, the inhibition is -18%.
On to `O=C(NN1C(=O)C2C(C1=O)C1C=CC2C12CC2)c1ccccc1` (stereo not given), for which the inhibition was 3.2%.
With `CCc1ccc(/C=C2/SC(=S)N(CCC(=O)Nc3ccc(C(=O)O)cc3)C2=O)cc1` the figure was 87.1% (active); with `CCC1CCCCN1C(=O)c1ccc(OC2CCN(C(=O)CCOC)CC2)cc1` (stereo not given), -6.7%; with `CCOc1ccccc1NC(=O)Nc1cc(C(=O)O)ccc1C`, -10.9%.
With `CCCCNC(=O)NNC(=O)C1CC1(c1ccccc1)c1ccccc1` (stereo not given), the inhibition is 9.1%.
With `O=C(CSc1nc2ccccc2[nH]1)NCCN1CCCCC1` the figure was -5.4%; with `Cc1ccc(OCC(=O)Nc2ccc(C(N)=O)cc2)cc1`, 19.4%; with `CC(C)CCN1CCC(n2nccc2NC(=O)C2CCOC2)CC1` (stereo not given), -5.2%.
`CCN(CC)CCCNc1oc(-c2ccccc2[N+](=O)[O-])nc1C#N`: the inhibition was 22.5%.
In the case of `Nc1ncc(Br)cc1S(=O)(=O)NCCC(=O)NCc1ccc(F)cc1`, the inhibition was 4.1%.
For the compound `O=C(COc1ccc2c(-c3ccccc3)cc(=O)oc2c1)Nc1cccnc1`, the inhibition was 92.7% (active).
In the case of `Cc1cccc(NC(=O)c2cc3c(=O)n4ccccc4nc3s2)c1`, the inhibition was 93.3% (active).
With `Cn1c(C(=O)N[C@@H](Cc2ccccc2)C(=O)O)cc2cc(Cl)ccc21` the figure was 3.5%.

The values are drawn from PubChem BioAssay AID1878 (Sanford-Burnham Center for Chemical Genomics, 2009).
